# Values without a mark were called inactive.
# What was measured:
# Assay in all cases: log2 ratio of Biotin-Ahx-Ub-VS probe labelling (fragment/DMSO); higher = less target engagement (more negative = stronger competition), active = hit call of the paper (q ≤ 0.05, log2 ratio ≤ -1)
# Conditions in all cases: compound concentration: 200 uM; treatment time: 3 h
# ALG13 = biological target: T1, ALG13 (UniProt Q9NP73)
# T1 sequence (whole entry): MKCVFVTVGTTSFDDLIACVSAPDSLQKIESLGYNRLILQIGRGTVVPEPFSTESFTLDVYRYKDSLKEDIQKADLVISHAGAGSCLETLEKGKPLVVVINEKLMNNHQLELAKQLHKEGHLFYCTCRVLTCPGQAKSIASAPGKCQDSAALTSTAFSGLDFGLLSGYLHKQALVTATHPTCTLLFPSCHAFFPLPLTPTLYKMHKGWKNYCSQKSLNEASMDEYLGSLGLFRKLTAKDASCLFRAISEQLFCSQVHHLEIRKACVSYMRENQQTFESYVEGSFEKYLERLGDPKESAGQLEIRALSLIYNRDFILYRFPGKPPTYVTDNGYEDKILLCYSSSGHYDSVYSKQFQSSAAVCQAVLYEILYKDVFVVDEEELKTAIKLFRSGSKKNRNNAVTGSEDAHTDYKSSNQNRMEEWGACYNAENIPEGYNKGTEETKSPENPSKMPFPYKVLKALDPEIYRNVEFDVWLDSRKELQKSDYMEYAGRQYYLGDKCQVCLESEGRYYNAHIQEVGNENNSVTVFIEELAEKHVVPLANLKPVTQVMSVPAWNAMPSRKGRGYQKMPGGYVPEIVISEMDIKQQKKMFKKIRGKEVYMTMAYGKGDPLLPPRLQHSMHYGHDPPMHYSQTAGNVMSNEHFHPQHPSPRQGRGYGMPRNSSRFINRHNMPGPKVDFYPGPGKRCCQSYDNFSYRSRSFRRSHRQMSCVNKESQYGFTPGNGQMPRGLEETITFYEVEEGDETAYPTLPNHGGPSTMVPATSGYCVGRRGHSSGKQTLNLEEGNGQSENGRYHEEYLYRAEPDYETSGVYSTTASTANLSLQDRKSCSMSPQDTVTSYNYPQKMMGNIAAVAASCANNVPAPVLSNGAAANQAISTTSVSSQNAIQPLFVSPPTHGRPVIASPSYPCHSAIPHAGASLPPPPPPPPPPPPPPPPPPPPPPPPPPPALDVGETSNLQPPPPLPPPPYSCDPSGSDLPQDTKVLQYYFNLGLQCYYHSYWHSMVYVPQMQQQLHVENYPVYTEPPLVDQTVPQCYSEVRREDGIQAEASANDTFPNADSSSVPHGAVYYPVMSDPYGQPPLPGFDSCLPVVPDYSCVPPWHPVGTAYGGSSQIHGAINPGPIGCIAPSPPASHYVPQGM
# In short: (§1)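 Using Biotin-Ahx-Ub-VS at 0.5 µM final for 1 h, DUBs were labelled in HEK293T lysate (495 µg per sample) that had first been treated in triplicate with fragment at 200 µM or vehicle for 3 h. NeutrAvidin enrichment, LysC and trypsin digestion and diaPASEF LC-MS/MS followed. Spectronaut label-free quantities were global-median-normalised. Values are average log2 fragment/vehicle ratios by unpaired t-test, using proteins with ≥2 unique peptides.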
# ATXN3 = ATXN3 (UniProt P54252)
# ATXN3, sequence (P54252 whole entry): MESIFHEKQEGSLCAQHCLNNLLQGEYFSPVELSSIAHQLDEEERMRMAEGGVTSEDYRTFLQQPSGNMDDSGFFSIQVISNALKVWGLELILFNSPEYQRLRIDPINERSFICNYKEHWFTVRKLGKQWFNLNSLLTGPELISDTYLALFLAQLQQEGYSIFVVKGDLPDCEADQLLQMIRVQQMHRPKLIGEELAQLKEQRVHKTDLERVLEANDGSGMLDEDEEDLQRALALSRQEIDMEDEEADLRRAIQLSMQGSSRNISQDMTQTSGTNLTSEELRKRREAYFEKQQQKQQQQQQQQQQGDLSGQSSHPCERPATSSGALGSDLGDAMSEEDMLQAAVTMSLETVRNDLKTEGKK
# In short: as §1
# BAP1 = biological target: T2, BAP1 (UniProt Q92560)
# T2 sequence (whole entry): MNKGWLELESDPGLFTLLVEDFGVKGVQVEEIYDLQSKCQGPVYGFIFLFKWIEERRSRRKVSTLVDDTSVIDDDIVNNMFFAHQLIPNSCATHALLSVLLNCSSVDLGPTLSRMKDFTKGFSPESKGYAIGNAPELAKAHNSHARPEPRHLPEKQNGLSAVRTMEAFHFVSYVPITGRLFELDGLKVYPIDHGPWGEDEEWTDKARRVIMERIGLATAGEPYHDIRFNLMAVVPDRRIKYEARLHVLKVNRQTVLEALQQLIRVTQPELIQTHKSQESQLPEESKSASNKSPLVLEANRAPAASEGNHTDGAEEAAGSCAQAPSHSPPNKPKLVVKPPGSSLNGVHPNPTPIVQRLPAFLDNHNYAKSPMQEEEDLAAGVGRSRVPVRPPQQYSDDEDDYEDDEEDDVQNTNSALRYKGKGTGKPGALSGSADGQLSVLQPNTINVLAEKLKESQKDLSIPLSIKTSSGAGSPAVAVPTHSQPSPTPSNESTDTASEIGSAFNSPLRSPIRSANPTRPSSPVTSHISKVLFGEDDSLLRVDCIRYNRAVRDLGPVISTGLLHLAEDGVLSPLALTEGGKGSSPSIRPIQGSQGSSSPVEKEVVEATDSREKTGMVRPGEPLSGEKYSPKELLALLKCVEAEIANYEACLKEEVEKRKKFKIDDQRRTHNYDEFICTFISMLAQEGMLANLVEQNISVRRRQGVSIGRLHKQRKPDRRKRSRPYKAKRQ
# In short: as §1
# EIF3F = EIF3F (UniProt O00303)
# EIF3F, sequence (O00303 whole entry): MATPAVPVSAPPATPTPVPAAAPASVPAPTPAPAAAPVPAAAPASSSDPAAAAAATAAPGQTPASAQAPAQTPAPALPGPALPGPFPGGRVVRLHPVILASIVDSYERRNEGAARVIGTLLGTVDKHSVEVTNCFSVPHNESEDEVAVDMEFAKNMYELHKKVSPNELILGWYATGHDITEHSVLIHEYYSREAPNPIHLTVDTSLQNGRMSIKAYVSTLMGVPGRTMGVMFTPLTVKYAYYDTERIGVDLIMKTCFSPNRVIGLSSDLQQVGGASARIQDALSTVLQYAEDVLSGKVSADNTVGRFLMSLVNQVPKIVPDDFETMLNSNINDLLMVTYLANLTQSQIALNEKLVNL
# In short: as §1
# EIF3H = EIF3H (UniProt O15372)
# EIF3H, sequence (O15372 whole entry): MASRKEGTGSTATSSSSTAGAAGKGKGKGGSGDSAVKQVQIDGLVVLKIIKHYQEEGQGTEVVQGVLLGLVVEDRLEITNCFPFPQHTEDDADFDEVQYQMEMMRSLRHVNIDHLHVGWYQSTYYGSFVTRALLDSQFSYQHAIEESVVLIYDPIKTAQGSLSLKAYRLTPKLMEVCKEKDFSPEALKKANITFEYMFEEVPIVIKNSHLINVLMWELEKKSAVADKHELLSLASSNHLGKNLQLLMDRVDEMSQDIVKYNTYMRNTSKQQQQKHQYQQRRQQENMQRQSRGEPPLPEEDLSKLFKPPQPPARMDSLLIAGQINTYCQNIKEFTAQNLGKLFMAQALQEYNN
# In short: as §1
# FAM105A = biological target: T3, FAM105A (UniProt Q9NUU6)
# T3 sequence (whole entry): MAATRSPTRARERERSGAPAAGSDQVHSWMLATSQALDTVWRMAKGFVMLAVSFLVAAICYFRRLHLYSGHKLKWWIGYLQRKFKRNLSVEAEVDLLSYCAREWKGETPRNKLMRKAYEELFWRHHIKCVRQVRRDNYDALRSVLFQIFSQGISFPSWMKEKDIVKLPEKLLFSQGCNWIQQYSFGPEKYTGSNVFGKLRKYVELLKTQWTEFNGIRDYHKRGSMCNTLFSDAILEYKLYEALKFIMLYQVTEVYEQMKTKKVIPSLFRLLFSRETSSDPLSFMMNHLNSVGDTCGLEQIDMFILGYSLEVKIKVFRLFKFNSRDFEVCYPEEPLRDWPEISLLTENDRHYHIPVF
# In short: as §1
# OTUB1 = OTUB1 (UniProt Q96FW1)
# OTUB1, sequence (Q96FW1 whole entry): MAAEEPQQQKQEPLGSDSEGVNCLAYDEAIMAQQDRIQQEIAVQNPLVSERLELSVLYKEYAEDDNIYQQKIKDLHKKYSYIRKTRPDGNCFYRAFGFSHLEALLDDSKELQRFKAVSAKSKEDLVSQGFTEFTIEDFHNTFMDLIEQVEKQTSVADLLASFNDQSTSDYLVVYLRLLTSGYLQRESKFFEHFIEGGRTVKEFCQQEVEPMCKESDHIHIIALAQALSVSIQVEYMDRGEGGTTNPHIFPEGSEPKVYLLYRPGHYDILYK
# In short: as §1
# OTUD4 = biological target: T4, OTUD4 (UniProt Q01804)
# T4 sequence (whole entry): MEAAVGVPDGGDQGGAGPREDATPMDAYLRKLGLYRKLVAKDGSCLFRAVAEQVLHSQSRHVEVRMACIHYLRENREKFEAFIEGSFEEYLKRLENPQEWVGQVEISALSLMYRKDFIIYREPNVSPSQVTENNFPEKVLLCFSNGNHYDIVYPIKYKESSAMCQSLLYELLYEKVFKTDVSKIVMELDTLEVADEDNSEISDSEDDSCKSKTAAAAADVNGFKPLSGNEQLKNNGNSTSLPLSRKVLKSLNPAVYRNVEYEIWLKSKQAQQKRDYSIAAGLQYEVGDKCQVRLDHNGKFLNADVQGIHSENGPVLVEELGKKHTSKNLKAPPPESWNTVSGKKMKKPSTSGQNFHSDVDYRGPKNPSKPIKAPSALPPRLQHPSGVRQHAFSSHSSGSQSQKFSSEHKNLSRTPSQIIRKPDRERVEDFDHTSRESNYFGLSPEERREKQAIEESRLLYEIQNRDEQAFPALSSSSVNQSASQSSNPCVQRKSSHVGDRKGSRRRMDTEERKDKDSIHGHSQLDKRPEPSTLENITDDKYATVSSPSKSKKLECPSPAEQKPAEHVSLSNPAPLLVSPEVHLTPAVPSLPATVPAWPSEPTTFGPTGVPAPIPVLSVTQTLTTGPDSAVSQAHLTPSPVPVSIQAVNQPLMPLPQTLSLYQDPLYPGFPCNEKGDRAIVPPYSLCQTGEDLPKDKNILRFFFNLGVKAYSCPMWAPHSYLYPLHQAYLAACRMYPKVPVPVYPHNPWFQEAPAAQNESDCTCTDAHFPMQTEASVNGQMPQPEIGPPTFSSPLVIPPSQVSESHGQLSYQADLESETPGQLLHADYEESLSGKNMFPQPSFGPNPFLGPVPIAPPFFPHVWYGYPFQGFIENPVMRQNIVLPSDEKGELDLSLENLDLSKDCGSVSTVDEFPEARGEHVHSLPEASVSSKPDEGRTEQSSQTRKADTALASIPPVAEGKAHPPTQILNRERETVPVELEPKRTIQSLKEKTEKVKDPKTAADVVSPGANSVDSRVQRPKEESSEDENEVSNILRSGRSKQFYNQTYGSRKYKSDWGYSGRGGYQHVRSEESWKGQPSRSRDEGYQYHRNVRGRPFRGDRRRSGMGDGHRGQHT
# In short: as §1
# OTUD5 = biological target: T5, OTUD5 (UniProt Q96G74)
# T5 sequence (whole entry): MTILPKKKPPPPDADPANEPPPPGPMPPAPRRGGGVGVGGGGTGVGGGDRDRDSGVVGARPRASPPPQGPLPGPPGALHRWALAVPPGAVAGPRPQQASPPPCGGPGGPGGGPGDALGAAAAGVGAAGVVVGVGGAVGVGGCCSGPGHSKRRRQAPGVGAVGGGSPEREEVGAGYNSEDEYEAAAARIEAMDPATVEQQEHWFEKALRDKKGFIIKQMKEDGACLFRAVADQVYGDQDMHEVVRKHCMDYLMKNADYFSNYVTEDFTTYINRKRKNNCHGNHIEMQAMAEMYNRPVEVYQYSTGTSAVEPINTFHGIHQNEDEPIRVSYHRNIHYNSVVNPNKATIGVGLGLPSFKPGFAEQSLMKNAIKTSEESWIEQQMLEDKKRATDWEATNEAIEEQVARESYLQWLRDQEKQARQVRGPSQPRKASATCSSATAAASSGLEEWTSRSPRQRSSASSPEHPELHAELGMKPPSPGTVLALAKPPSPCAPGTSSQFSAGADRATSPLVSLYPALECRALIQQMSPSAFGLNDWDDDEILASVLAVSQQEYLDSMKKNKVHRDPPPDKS
# In short: as §1
smiles,measurement,setting,value
COc1ccc(-c2csc(NC(=O)CCl)n2)cc1,log2 ratio of Biotin-Ahx-Ub-VS probe labelling,ALG13,-0.0925
same,log2 ratio of Biotin-Ahx-Ub-VS probe labelling,ATXN3,-0.907
same,log2 ratio of Biotin-Ahx-Ub-VS probe labelling,BAP1,-2.94 (active)
same,log2 ratio of Biotin-Ahx-Ub-VS probe labelling,EIF3F,-0.0557
same,log2 ratio of Biotin-Ahx-Ub-VS probe labelling,EIF3H,0.443
same,log2 ratio of Biotin-Ahx-Ub-VS probe labelling,FAM105A,-0.207
same,log2 ratio of Biotin-Ahx-Ub-VS probe labelling,OTUB1,-0.0658
same,log2 ratio of Biotin-Ahx-Ub-VS probe labelling,OTUD4,-0.702
same,log2 ratio of Biotin-Ahx-Ub-VS probe labelling,OTUD5,-0.997
